Measurements published in ChEMBL document CHEMBL3433997, “St. Jude Leishmania screening dataset” (2016).
Where “and” joins values, the source holds several entries; their conditions need not be identical. Identical values can stand only once.

Columns and labels:
Format in all cases: functional
[1] = molecular target: Solute carrier family 2, facilitated glucose transporter member 1 (Homo sapiens) (UniProt P11166); experiment: ST_JUDE_LEISH: Cytotoxicity at 2uM final concentration against transgenic Leishmania Mexicana promastigotes LmGLUT1 that are glucose transport deficient and complemented with the human glucose transporter GLUT1. Activity is measured by DNA content using SYBR green in vitro
[2] = molecular target: Hexose transporter 1 (Plasmodium falciparum) (UniProt O97467); experiment: ST_JUDE_LEISH: Cytotoxicity at 2uM final concentration against transgenic Leishmania Mexicana promastigotes LmPfHT that are glucose transport deficient and complemented with the Plasmodium falciparum hexose transporter. Activity is measured by DNA content using SYBR green in vitro
[3] = molecular target: Glucose transporter (Leishmania mexicana) (UniProt O61059); experiment: ST_JUDE_LEISH: Cytotoxicity at 2uM final concentration against transgenic Leishmania Mexicana promastigotes LmGT2 that are glucose transport deficient and complemented with the L. Mexicana glucose transporter 2. Activity is measured by DNA content using SYBR green in vitro

Sequence of Solute carrier family 2, facilitated glucose transporter member 1 (Homo sapiens) (P11166 whole entry): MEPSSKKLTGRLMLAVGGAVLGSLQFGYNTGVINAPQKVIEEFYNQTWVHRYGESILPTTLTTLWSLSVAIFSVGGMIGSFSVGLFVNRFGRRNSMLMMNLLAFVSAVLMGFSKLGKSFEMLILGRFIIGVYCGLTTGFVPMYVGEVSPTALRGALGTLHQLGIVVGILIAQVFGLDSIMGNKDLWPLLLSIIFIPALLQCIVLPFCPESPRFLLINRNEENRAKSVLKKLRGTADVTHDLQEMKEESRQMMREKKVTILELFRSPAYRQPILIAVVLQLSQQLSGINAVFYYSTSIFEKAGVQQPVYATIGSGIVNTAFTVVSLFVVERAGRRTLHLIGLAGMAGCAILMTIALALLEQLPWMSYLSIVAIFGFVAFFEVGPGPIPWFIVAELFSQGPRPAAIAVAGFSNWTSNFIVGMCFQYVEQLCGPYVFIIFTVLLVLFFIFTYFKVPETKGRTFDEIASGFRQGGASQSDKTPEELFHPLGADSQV

Row | Compound | inhibition [1] | inhibition [2] | inhibition [3]
1 | C1=C(c2c[nH]c3ccccc23)CCN(Cc2ccccc2)C1 | 1.51% | 0.32% | -0.23%
2 | CC[C@H]1CN2CC[C@H]1C[C@H]2[C@H](O)c1cc(-c2ccc(F)cc2)nc2ccc(OC)cc12 | 0.09% | -0.06% | 1.25%
3 | OC1(CNCc2ccccc2)CCN(CCc2c[nH]c3ccc(F)cc23)CC1 | 4.9% | 8.31% | 5.83%
4 | COC(=O)c1ccc(CC(C)NCC(O)c2cccc(Br)c2)cc1 (stereo not given) | -0.96% | -1.92% | 2.26%
5 | CN(c1cc(NC(=O)c2ccc(F)cc2)ccn1)C1CCN(Cc2cccc(O)c2)CC1 | 2.68% | 4.98% | 6.32%
6 | O=C(/C=C/c1cccc(F)c1)NC1CCC(CN2CCC(c3c[nH]c4ccccc34)CC2)CC1 (stereo not given) | 2.52% and 1.33% | -0.05% and 2.1% | -1.71% and 2.77%
7 | O=C(/C=C/c1ccc(Cl)c(Cl)c1)NC1CCC(CN2CCC(c3c[nH]c4ccccc34)CC2)CC1 (stereo not given) | 2.35% | 1.2% | 1.83%
8 | O=C(/C=C/c1ccc(Cl)c(Cl)c1)N1CCC(CN2CCC(c3cn(CC(=O)N4CCCCC4)c4ccccc34)CC2)CC1 | 2.63% | 2.05% | -2.07%
9 | Cc1csc(-c2ccc3[nH]cc(C4=CCN(C)CC4)c3c2)n1 | 7.46% | 9.43% | 6.12%
10 | N#Cc1c(Cl)cccc1Oc1ccc(S(=O)(=O)NC2CCC(CN3CCC(c4c[nH]c5ccccc45)CC3)CC2)cc1 (stereo not given) | 0.9% and 1.4% | 1.87% and 1.07% | 0.19% and -0.57%
11 | O=C(Nc1cc(C(F)(F)F)cc(C(F)(F)F)c1)N1CCC(CN2CCC(c3c[nH]c4ccccc34)CC2)CC1 | 2.61% | 3.46% | 1.9%
12 | NCC(=O)c1cc2c(cc1N)OCCO2 | 8.91% | 9.43% | 3.9%
13 | CC(C)n1ncc2c(C(=O)Nc3ccc(C#N)c(Cl)c3)cc(C3CC3)nc21 | 2.24% | 1.01% | 3.4%
14 | COC(=O)c1sccc1NC(=S)NC1CCC(CN2CCC(c3c[nH]c4ccccc34)CC2)CC1 (stereo not given) | 4.17% and 2.22% | 3.81% and 3.47% | 0.42% and 1.38%
15 | Cc1cc2cc(CNCCc3ccccc3Br)ccc2nc1N | 9.09% | 1.37% | 5.36%
16 | CC[C@H]1CN2CC[C@@H]1C[C@H]2[C@H](O)c1cc(N2CCC(C(N)=O)CC2)nc2ccc(OC)cc12 | 8.84% | 7.92% | 8.43%
17 | COc1ccc(C=CC(=O)NC2CCC(CN3CCC(c4c[nH]c5ccccc45)CC3)CC2)cc1 (stereo not given) | 3.28% and -0.32% | 1.24% and -0.89% | -5.37% and -4.75%
18 | O=C(NC1CCC(N2CCC3(CC2)C(=O)NCN3c2ccccc2)CC1)c1cc2ccccc2[nH]1 (stereo not given) | -0.44% | -0.89% | 0.13%
19 | CC[C@H]1CN2CC[C@H]1C[C@H]2C(O)c1cc(OC)nc2ccccc12 (stereo not given in full) | -0.41% | 0.13% | -0.23%
20 | CC[C@H]1CN2CC[C@@H]1C[C@H]2[C@H](O)c1cc(N2CCC(O)(c3ccccc3)CC2)nc2ccc(OC)cc12 | 5.33% | 4.26% | 1.87%
21 | COc1ccc(C(=O)c2ccc3[nH]cc(C4=CCN(C)CC4)c3c2)cc1 | -0.74% | -1.41% | 0.07%
22 | CC(=O)Nc1ccc(CN2CCC(N(C)c3cc(NC(=O)c4cccc(F)c4)ccn3)CC2)cc1 | -0.4% | -0.05% | 0.23%
23 | O=C(/C=C/c1ccc(Cl)c(Cl)c1)NCCC1CCC(N2CCC(c3c[nH]c4ccc(O)cc34)CC2)CC1 (stereo not given) | 0.48% | 3.87% | 1.36%
24 | Cc1c(C)c2c(c(C)c1O)CC[C@@](C)(C(=O)N1CCC(CN3CCC(c4c[nH]c5ccccc45)CC3)CC1)O2 | -0.93% | -1.76% | -3.6%

Row | Compound | inhibition [1] | inhibition [2] | inhibition [3]
25 | CN(c1cc(NC(=O)c2cccs2)ccn1)C1CCN(Cc2cccc(F)c2)CC1 | 3.38% | 3% | 5.71%
26 | COc1ccc(C=CC(=O)NC2CCC(CN3CCC(c4c[nH]c5ccccc45)CC3)CC2)cc1OC (stereo not given) | 2.26% and 2.87% | 0.82% and 2.73% | -1.08% and -3.42%
27 | CCN(Cc1ccccc1)CC(O)c1ccc(Cl)c(Cl)c1 (stereo not given) | 0.91% | 0.62% | 1.21%
28 | O=C(NC1CCC(CN2CCC(c3c[nH]c4ccccc34)CC2)CC1)c1cc2cccc([N+](=O)[O-])c2[nH]1 (stereo not given) | -2.16% | 2.66% | -0.94%
29 | FC(F)(F)c1ccc(NC(=S)NC2CCC(CN3CCC(c4c[nH]c5ccccc45)CC3)CC2)cc1 (stereo not given) | 13.2% and 1.58% | 12.7% and 6.46% | 3.66% and 2.93%
30 | Cc1ccc(CC(C)(C)NCC(O)c2cccc(C(F)(F)F)c2)cc1 (stereo not given) | 2.49% | 2.91% | 3.49%
31 | O=C1Nc2cccc3c2C1(CCCCCN1CC=C(c2c[nH]c4ccccc24)CC1)CCC3 (stereo not given) | 14.1% | 10.6% | 12.8%
32 | COCCSc1ccc(CC(C)NCC(O)c2cccc(Cl)c2)cc1 (stereo not given) | 0.56% | 0.25% | 0.74%
33 | S=C(Nc1ccccc1Cl)NC1CCC(CN2CCC(c3c[nH]c4ccccc34)CC2)CC1 (stereo not given) | 5.7% | 8.06% | 3.34%
34 | CC[C@H]1CN2CC[C@H]1C[C@H]2[C@H](O)c1cc(-c2ccccc2C)nc2ccc(OC)cc12 | 0.33% | 0.37% | -4.71%
35 | O=C(/C=C/c1ccccc1Cl)NC1CCC(CN2CCC(c3c[nH]c4ccccc34)CC2)CC1 (stereo not given) | 2.44% and 5.03% | 0.61% and 3.12% | -3.81% and 6.89%
36 | COCCNCc1cccc(-c2ccccc2CN(C(=O)Nc2ccccc2)C2CCN(Cc3ccccc3)CC2)c1 | -0.65% | -2.21% | 4.23%
37 | COc1cccc(C(=O)C2CC2CN2CC=C(c3c[nH]c4ccc(OC)nc34)CC2)c1 (stereo not given) | 0.65% | 1.41% | 1.94%
38 | CC(=O)Nc1ccc(CN2CCC(N(C)c3cc(NC(=O)c4ccc(F)cc4)ccn3)CC2)cc1 | 1.04% | 2.13% | 2.53%
39 | Oc1ccc2[nH]cc(C3=CCN(CCc4ccccc4)CC3)c2c1 | 15.8% | 18.1% | 13.4%
40 | O=S(=O)(NC1CCC(CN2CCC(c3c[nH]c4ccccc34)CC2)CC1)c1ccc(Cl)c(Cl)c1 (stereo not given) | -2.62% | -1.92% | -2.55%
41 | Cc1ccc(C)c(N2CCN(Cc3ccccc3O)CC2)c1 | 0.11% | 1.02% | 2.41%
42 | CCN1CCC(N2CCC(n3c(C)nc4cc(C(F)(F)F)ccc43)CC2)CC1 | 3.01% | 3.12% | 4.4%
43 | CC[C@H]1CN2CC[C@H]1C[C@H]2[C@H](O)c1cc(N2CCCC(C(=O)N(CC)CC)C2)nc2ccc(OC)cc12 (stereo not given in full) | 1.75% | 2.21% | 0.33%
44 | CCCCCC(C)C(C)c1cc(O)c2c3c(c(=O)oc2c1)CN(Cc1ccccc1)CC3 (stereo not given) | 2.03% | 0.04% | -0.43%
45 | Brc1cnc(NC2=NCCN2)c(Br)c1 | 2.63% | 3.41% | 3.27%
46 | O=C(Nc1ccc(CN2CCC(c3c[nH]c4ccc(O)cc34)CC2)cc1)c1ccc(-c2ccccc2)cc1 | 5.73% | 3.85% | 5.18%
47 | O=C(Nc1cc(C(F)(F)F)cc(C(F)(F)F)c1)NC1CCC(CN2CCC(c3c[nH]c4ccccc34)CC2)CC1 (stereo not given) | -2.79% and 4.32% | -1.6% and 4.26% | -0.26% and 2.03%
48 | CC[C@H]1CN2CC[C@H]1C[C@H]2[C@H](O)c1cc(-c2cccc(C)c2)nc2ccc(OC)cc12 | 3.99% | 2.64% | 4.03%

Row | Compound | inhibition [1] | inhibition [2] | inhibition [3]
49 | CCCCCCCc1cc(O)c2c3c(c(=O)oc2c1)CN(C)CC3 | 10.7% | 11.3% | 10.7%
50 | CS(=O)(=O)Nc1ccc2[nH]cc(C3CC4CCC(C3)N4CC3CCC(NC(=O)/C=C/c4ccc(Cl)c(Cl)c4)CC3)c2c1 (stereo not given) | 5.91% | 5.37% | 5.09%
51 | CCN(CC)CCN1C(=O)C(O)(c2ccccc2Cl)c2c1cc(C(N)=O)cc2C(F)(F)F (stereo not given) | 3.25% | 2.29% | 2.69%
52 | Cc1[nH]c2cc(F)ccc2c1C1=CCN(CCCCC2(C)C(=O)Nc3c(F)cccc32)CC1 (stereo not given) | 3.71% | 5.17% | 4.44%
53 | Cn1nc(-c2ccc(S(=O)(=O)NC3CCC(CN4CCC(c5c[nH]c6ccccc56)CC4)CC3)s2)cc1C(F)(F)F (stereo not given) | 5.26% and 1.76% | 4.54% and 4.39% | 1.24% and 0.16%
54 | O=C(C=Cc1ccccc1O)N1CCC(CN2CCC(c3c[nH]c4ccccc34)CC2)CC1 | 2.59% | 2.2% | 2.49%
55 | CCCCCCCn1c(=O)c(C(=O)Nc2c(C)cccc2C)c(O)c2ccccc21 | 2.89% | 1.98% | 3.35%
56 | C=C[C@H]1CN2CC[C@H]1C[C@H]2[C@H](O)c1ccnc2ccccc12 | 0.68% | 1.87% | 1.5%
57 | CC(=O)C1(c2ccccc2)CCN(CCC2(c3ccc(Cl)c(Cl)c3)CN(C(=O)c3cccc(Cl)c3)CCO2)CC1 (stereo not given) | -0.25% | -2.92% | -1.43%
58 | O=C(Cc1cc(=O)oc2cc(O)ccc12)N1CCC(CN2CCC(c3c[nH]c4ccccc34)CC2)CC1 | 4.12% | 5.46% | 5%
59 | O=C(/C=C/c1ccc(O)cc1)NC1CCC(CN2CCC(c3c[nH]c4ccccc34)CC2)CC1 (stereo not given) | -4.73% | -2.63% | -0.07%
60 | CN(c1cc(NC(=O)c2cccs2)ccn1)C1CCN(Cc2cccc(C#N)c2)CC1 | 8.2% | 9.92% | 8.95%
61 | COc1cc2c(c(OC)c1OC)C[C@H]1c3c(cc4c(c3-2)OCO4)CCN1C | -0.22% | 1.49% | 1.06%
62 | CC(Cc1ccc(OCCCCOc2ccccc2)cc1)NCCc1ccccc1Cl (stereo not given) | 15% | 19.8% | 7.82%
63 | COC(=O)c1ccc(CC(C)NCC(O)c2ccc(F)c(Cl)c2)cc1 (stereo not given) | 0.56% | 0.78% | 2.31%
64 | Cc1[nH]c2ccccc2c1C1=CCN(CCCCCC23CCCc4cccc(c42)NC3=O)CC1 (stereo not given) | 2.18% | 2.47% | 3.51%
65 | CCCCC1(NC(=O)[C@H](CC(C)C)Nc2ccc(C#N)c3ccccc23)CCCCC1 | 1.12% | 4.9% | 2.56%
66 | NCc1ccc(-c2ccccc2CN(C(=O)Nc2ccccc2)C2CCN(Cc3ccccc3)CC2)cc1 | 2.32% | 1.83% | -3.48%
67 | COc1ccc(CC(C)NCC(O)c2cccc(Br)c2)cc1 (stereo not given) | 10.3% | 8.65% | 9.13%
68 | CC(=O)N(Cc1cccc(-c2cccc(CNCCc3ccccc3)c2)c1)C1CCN(Cc2ccccc2)CC1 | -0.27% | 1.94% | 4.41%
69 | Fc1ccc(N(c2nc(-c3cc(F)cc(C(F)(F)F)c3)cs2)C2CCNCC2)cc1 | -1.03% | -0.75% | -1.46%
70 | O=C(/C=C/c1ccc(Cl)c(Cl)c1)NC1C2CCC1CC(CN1CCC(c3c[nH]c4ccccc34)CC1)C2 (stereo not given) | 3.31% | 4.24% | 2.44%
